For 7 compounds, growth results are on record in PubChem BioAssay (NCI).

What all share (experiment): NCI-60 one-dose screen, 48 h (100 = growth as untreated, 0 = no growth, -100 = all killed)
In one test the test system is HT29 colon. To be noted: 10 µM unless noted.
A further test deals with SNB-75 CNS. Particulars: 10 µM unless noted.
Another test relates to SNB-19 CNS. To be noted: 10 µM unless noted.
Another test concerns U251 CNS. Particulars: 10 µM unless noted.
A further test deals with PC-3 prostate. To be noted: 10 µM unless noted.
The next test relates to SK-MEL-5 melanoma. Particulars: 10 µM unless noted.
The subject of another test is UACC-62 melanoma. Particulars: 10 µM unless noted.
The next test deals with LOX IMVI melanoma. Particulars: 10 µM unless noted.
A further test has as its system SK-MEL-28 melanoma. To be noted: 10 µM.
For the next test, the system named is SK-MEL-2 melanoma. To be noted: 10 µM unless noted.
For a further test, the system named is EKVX NSCLC. Particulars: 10 µM unless noted.
A further test relates to SN12C renal. To be noted: 10 µM unless noted.
The test system of the next test is UO-31 renal. To be noted: 10 µM unless noted.
A further test concerns TK-10 renal. To be noted: 10 µM unless noted.
Another test deals with ACHN renal. Particulars: 10 µM unless noted.
For the next test, the system named is CAKI-1 renal. Particulars: 10 µM unless noted.
For another test, the system named is A498 renal. To be noted: 10 µM unless noted.
For the next test, the system named is CCRF-CEM leukemia. To be noted: 10 µM unless noted.
The next test relates to MOLT-4 leukemia. Particulars: 10 µM unless noted.
In another test the test system is SR leukemia. To be noted: 10 µM unless noted.

SMILES strings stand for the structures. The panel holds about 83,000 compounds, 20% with a hit somewhere; the sample as a whole holds those more often.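 Treatment: one concentration, 48 hours, 96-well format. Scoring: percent growth, with anything below 10 considered active.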 Values without a mark were called inactive. Active and inactive are the calls of the source.

On to `Fc1ccc(Oc2ccc(Nc3ncnc4onc(-c5ccccc5)c34)cc2)cc1`, for which the growth in the test with HT29 colon is 109%; in the test with SNB-75 CNS it was 86.4%; in the test on SNB-19 CNS, 94%; in the test on U251 CNS it was 91.4%; with PC-3 prostate it was 101%; in the test with SK-MEL-5 melanoma, 100%. In addition, the growth is 92.1% in the test on UACC-62 melanoma; 95.8% with LOX IMVI melanoma; 110% with SK-MEL-28 melanoma; 112% in the test on SK-MEL-2 melanoma; 98.9% in the test on EKVX NSCLC; 84.1% in the test with SN12C renal. Moreover, the growth in the test on UO-31 renal was 52.3%; with TK-10 renal, 102%; in the test with ACHN renal it was 99.8%; in the test on CAKI-1 renal it was 93.5%; in the test with A498 renal it was 67%; in the test with CCRF-CEM leukemia, 62.9%. The growth was 88.7% with MOLT-4 leukemia and 102% in the test on SR leukemia.

As to `O=C1/C(=C/c2ccc(O)cc2)COc2ccc(O)c(O)c21`, the growth in the test on HT29 colon was 44.6%; in the test on SNB-75 CNS it was 29.6%; with SNB-19 CNS it was 46.9%; with U251 CNS, 9.17% (active); in the test with PC-3 prostate, 41.9%; with SK-MEL-5 melanoma, 44.1%. In addition, the growth in the test on UACC-62 melanoma is 24.3%; in the test with LOX IMVI melanoma it was -48.1% (active); in the test with SK-MEL-28 melanoma, 52.7%; in the test with SK-MEL-2 melanoma, 85.2%; in the test with EKVX NSCLC, 71.5%; in the test on SN12C renal, -4.74% (active). Further, the growth in the test with UO-31 renal was -88.5% (active); in the test with TK-10 renal, 54.1%; in the test with ACHN renal it was -16.2% (active); in the test on CAKI-1 renal, 6.4% (active); with A498 renal, 98.4%; in the test with MOLT-4 leukemia it was 4.43% (active). For the same compound, in the test with SR leukemia, the growth is 12.7%.

With `COc1cc(/C=C2\CCC/C(=C\c3cc(CN4CCOCC4)c(O)c(OC)c3)C2=O)cc(CN2CCOCC2)c1O`, the growth with HT29 colon was 3.44% (active); in the test with SNB-75 CNS, 4.53% (active); in the test on SNB-19 CNS, 52.8%; in the test on U251 CNS, 22%; in the test with PC-3 prostate, 39.9%; in the test on SK-MEL-5 melanoma, 52.3%. Moreover, the growth was 40% in the test with UACC-62 melanoma; 13.3% in the test on LOX IMVI melanoma; 58.7% with SK-MEL-28 melanoma; 62.7% in the test with SK-MEL-2 melanoma; 54.3% in the test with EKVX NSCLC; 29.3% in the test with SN12C renal. The growth with UO-31 renal is 52.6%; with TK-10 renal it was 53.8%; in the test with ACHN renal, 25.1%; in the test with CAKI-1 renal, 46.1%; in the test with A498 renal it was 58.6%; in the test with MOLT-4 leukemia, 11%. Moreover, in the test on SR leukemia, the growth is 38%.

In the case of `CNCCNc1nc2ccccc2c2c(=O)c3cccc(OC)c3sc12`, the growth with HT29 colon was -17.5% (active); with SNB-75 CNS, 26.2%; in the test on SNB-19 CNS it was 42%; in the test with U251 CNS it was -45.2% (active); with PC-3 prostate, 26.1%; with SK-MEL-5 melanoma, 57.9%. For the same compound, the growth was 44.4% with UACC-62 melanoma; 12.2% in the test with LOX IMVI melanoma; 62.3% in the test on SK-MEL-28 melanoma; 73.1% in the test with SK-MEL-2 melanoma; 22.8% in the test on EKVX NSCLC; 45.2% with SN12C renal. Further, the growth in the test with UO-31 renal is 24.9%; in the test with TK-10 renal it was 44.1%; in the test on CAKI-1 renal it was 36.1%; with A498 renal, 3.67% (active); in the test on CCRF-CEM leukemia, 12.2%; in the test with MOLT-4 leukemia, 0.177% (active). In addition, the growth in the test on SR leukemia is -1.21% (active).

As for `COC(=O)c1c2c(c(C)[n+]([O-])c1C)C(=O)C(NCc1ccc(F)c(F)c1)=CC2=O`, the growth in the test with HT29 colon is 11.6%; in the test on SNB-75 CNS, 83.6%; in the test on SNB-19 CNS, 8.33% (active); with U251 CNS, 2.99% (active); with PC-3 prostate, 15.6%; in the test with SK-MEL-5 melanoma it was -97% (active). Besides, the growth in the test on UACC-62 melanoma is -15.7% (active); in the test with LOX IMVI melanoma it was 5.3% (active); in the test with SK-MEL-28 melanoma, 50.2%; in the test with SK-MEL-2 melanoma, 43.1%; with EKVX NSCLC it was 13%; with SN12C renal, 1.1% (active). The growth was 58.8% in the test on UO-31 renal; 85.5% in the test on TK-10 renal; 43% in the test with CAKI-1 renal; 21.5% in the test on CCRF-CEM leukemia; 8.41% (active) in the test on MOLT-4 leukemia; 20.4% in the test on SR leukemia.

As to `CCCCN1CCN(c2ccc3nc(-c4ccc5nc(-c6ccc(OC)c(OC)c6)[nH]c5c4)[nH]c3c2)CC1`, the growth with HT29 colon was 5.94% (active); with SNB-75 CNS it was 6.59% (active); with SNB-19 CNS it was 0.577% (active); in the test with U251 CNS, -45.3% (active); with PC-3 prostate it was 14.3%; with SK-MEL-5 melanoma, -34.4% (active). Besides, the growth in the test on UACC-62 melanoma is -58.5% (active); with LOX IMVI melanoma it was -81.4% (active); with SK-MEL-28 melanoma, -71.2% (active); in the test on SK-MEL-2 melanoma it was -51.2% (active); with EKVX NSCLC, 38.8%; in the test on SN12C renal, 7.75% (active). Further, the growth is 50.7% in the test on UO-31 renal; 14.9% with TK-10 renal; 2.47% (active) in the test on ACHN renal; 2.32% (active) in the test on CAKI-1 renal; 3.3% (active) in the test with CCRF-CEM leukemia; -14.3% (active) in the test on MOLT-4 leukemia. The growth in the test on SR leukemia was -6.6% (active).

For `O=C(CCN1C(=O)c2ccccc2C1=O)Nc1ccc(Cl)cc1`, the growth in the test on HT29 colon was 44.4%; in the test with SNB-75 CNS it was 94.5%; with SNB-19 CNS it was 90.3%; with U251 CNS, 62.2%; with PC-3 prostate it was 71.7%; in the test on SK-MEL-5 melanoma, 81%. Besides, the growth in the test with UACC-62 melanoma is 87.4%; in the test on LOX IMVI melanoma, 60.2%; in the test with SK-MEL-28 melanoma, 117%; in the test with SK-MEL-2 melanoma it was 98.7%; with EKVX NSCLC, 88.2%; in the test with SN12C renal it was 75.3%. The growth was 50.1% with UO-31 renal; 93.1% in the test on TK-10 renal; 68.4% with CAKI-1 renal; 103% with A498 renal; 43.3% in the test on CCRF-CEM leukemia; 42% in the test with MOLT-4 leukemia.
